Reference: the supplement of paper PMC3334620
Whole data set: some 33,000 sequences, median “E-score (-0.5 to 0.5)” near -0.054, cut for the highest 2% near 0.35. The entries come from a sample that favours the highest values as a whole.

Target: T1, Stb5 (UniProt P38699)
T1 sequence: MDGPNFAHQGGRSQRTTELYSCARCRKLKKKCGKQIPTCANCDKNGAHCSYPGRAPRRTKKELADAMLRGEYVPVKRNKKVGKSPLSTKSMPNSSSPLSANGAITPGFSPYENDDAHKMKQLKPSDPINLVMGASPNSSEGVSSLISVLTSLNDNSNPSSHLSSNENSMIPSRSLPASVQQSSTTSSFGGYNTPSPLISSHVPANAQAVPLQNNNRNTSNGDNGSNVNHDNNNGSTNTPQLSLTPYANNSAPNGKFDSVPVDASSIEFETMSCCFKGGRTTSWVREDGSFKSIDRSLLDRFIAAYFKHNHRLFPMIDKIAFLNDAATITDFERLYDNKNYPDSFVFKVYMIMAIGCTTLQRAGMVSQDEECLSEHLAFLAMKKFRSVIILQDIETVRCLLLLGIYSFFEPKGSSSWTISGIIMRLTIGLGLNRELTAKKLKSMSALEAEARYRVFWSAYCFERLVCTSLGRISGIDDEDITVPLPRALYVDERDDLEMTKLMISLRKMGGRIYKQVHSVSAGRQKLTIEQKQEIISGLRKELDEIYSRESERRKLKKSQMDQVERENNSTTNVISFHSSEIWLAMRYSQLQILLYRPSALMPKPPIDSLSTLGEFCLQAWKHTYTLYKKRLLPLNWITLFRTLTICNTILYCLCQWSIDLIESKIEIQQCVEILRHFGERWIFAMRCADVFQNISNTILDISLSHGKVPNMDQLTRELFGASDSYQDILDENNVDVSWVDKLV
Experiment: PBM E-score (8-mer binding enrichment) (E-score (-0.5 to 0.5)); higher = stronger / more preferred TF binding
Settings: protein concentration: 200 nM; construct: GST-full length
In short: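 Detection of bound protein used fluorescent anti-GST, with scans normalised by masliner. The proteins were GST-tagged yeast transcription factors applied at about 100-200 nM to universal all-10-mer Agilent arrays made double-stranded by primer extension. Each ungapped eight-base word, pooled with its reverse complement, was scored with an E-score from the Universal PBM Analysis Suite.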

Sequence	PBM E-score
ATTGTCCC	0.0499
TCACCGCA	0.305
ATGCCGCA	0.25
AACATGGT	-0.217
AACCCTTA	-0.147
TAATAAGA	0.0281
CCCGACAG	0.305
CTATCACC	0.216
CTTACTGA	-0.164
ACGGGCCG	0.194
ATACCGAC	0.398
AAAAGCCC	0.324
GACCAATA	0.0169
AAGGGGAA	-0.188
AACCGGAC	0.28
AGGAGTCA	-0.194
CGCCGGAA	0.168
AAACCCCC	0.263
GCGACAGC	0.105
TCAAGTCA	-0.175
CTGCAGCC	-0.218
CAAGCGGG	0.273
ACATAGAA	-0.0458
GACCGGCC	0.29
CCAGTATA	-0.066
AGTGTTAC	-0.0686

Sequence	PBM E-score
CAATACCG	0.332
ATAAACCA	-0.078
TCCCCCGA	0.263
CAAAATCG	-0.0979
ACAAAGAG	-0.148
ATGCCGAC	0.386
CGGGTATA	0.403
CCCGACAA	0.328
CGTGTACA	-0.00441
ACCGCCGG	0.414
AATTCCCG	0.363
CTTCAAAG	-0.124
CAGCAATA	-0.0729
GCCGACGC	0.316
GCAACTTA	-0.0671
ACGCGGCA	0.189
GAGCCCGA	0.264
ACTCCATG	-0.0336
AGGCCGCC	0.324
AGTCGGTA	0.36
GTAAGCCA	-0.243
CACCGACC	0.418
ACCCCGCA	0.382
ACCACCGA	0.357
CACAACGG	0.166
CCAAGTAG	-0.293

Sequence	PBM E-score
ACCGCCTG	0.25
GAACAGCC	-0.134
TCACCGGA	0.343
CAATTATC	0.215
AGAGTGAT	-0.258
AGGTCCGG	0.382
CCAATATA	-0.07
CTAACACC	0.401
AGCCCCCC	-0.282
ACCTTTGC	-0.0619
CCGTCGTC	0.161
ATATGAAA	-0.119
TCCAGAGA	-0.208
AGAGTGCT	-0.0924
CGGTAGTC	0.18
CACGGACC	0.241
AGATCGGA	0.335
AAGCGGAC	0.352
GAAGGCAA	-0.234
ACCGGTAT	0.336
CGGTCATA	0.448
CGGTCCCA	0.358
TCCCCGAA	0.266
CGCGGTTC	0.205
AACGAACC	-0.116
AATGTGCA	-0.241

Sequence	PBM E-score
ACGGGAAT	0.371
CGGCAATC	0.185
GATATCCA	-0.16
AGCGAGTC	-0.132
TACTAGCA	-0.277
CGCAGACA	-0.0673
AGTGCCAG	-0.0267
AAAATCAC	-0.092
CGTGAGGC	-0.133
GGGGTATA	0.26
AGGCCCGC	0.36
CTCCATAC	-0.0338
CACACATC	-0.15
AGAATTCG	-0.146
CCTGTGAC	-0.0962
ACTGGCGC	-0.0545
ACGGAGCC	0.263
AAGTACCC	0.0204
GTCCTCTA	-0.159
CCTGATCA	-0.0914
ACTGTGCT	-0.241
CAGTCCGA	0.273
AGCGGTTA	0.122
CGAACCCG	0.103
AGGTGTTG	-0.0336
CTGTGTCC	0.136

Sequence	PBM E-score
ACGGCGAC	0.264
CAGCGTGC	0.0885
TGCCTTAA	-0.192
GGAAAGCA	0.024
CCCGCGGC	0.333
ACTTGCAA	-0.00221
GCCATACA	-0.138
CTACTACC	0.216
CCCGAGAG	0.0886
ACTCCGGA	0.355
GGACGGTA	0.241
TCACTCGA	-0.204
CGTCGGCA	0.334
ACGGTGAT	0.367
CGTCCGGC	0.275
GGTCCGAC	0.411
ACCACCAG	-0.148
CTGTCCGC	0.129
CCACCGGG	0.26
CGACGGTA	0.352
GTCGGAAC	0.315
ACATTAGC	-0.083
GCGCCAGC	0.112
ACACCGCA	0.44
CGGTCTAA	0.23
GAGAGTGA	-0.349

Sequence	PBM E-score
AGCTATCG	-0.103
AATCCCGA	0.394
GATGATAA	0.0422
TGTGTTAA	-0.145
CCTGGTCG	0.0613
AACCCGTC	0.183
ACGCCGAT	0.35
GGGATGAA	0.0485
CAGCGGGC	0.224
ACCTCCGT	0.302
ATGTGCTC	-0.151
AGGACTTC	-0.196
AGACCGAA	0.236
AATGAATA	0.0406
CAGTCCCG	0.192
AAGACCGC	0.443
ATTGTCCA	-0.191
ATAGTACC	0.359
CGCTTCCG	0.208
GGGTGACA	0.0889
CGGCGCCA	0.377
AGCAACCA	-0.068
CCGATCGG	0.413
AGAGCAGA	-0.138
AAGCTCCT	-0.165
AAGCACCG	0.457

Sequence	PBM E-score
AAGTCCTC	-0.066
CGCTATTA	0.357
ACCGCCAC	0.316
AGAATGAT	-0.254
CGGAGGTA	0.434
ATAACTCG	0.0637
ATCCCCCC	-0.0842
ACCCCGCT	0.437
GGTCGGTA	0.319
ACCCCTAC	-0.171
ACGGTGCA	0.127
AACATCGC	0.0424
TAAATCTA	-0.0639
CGGGCTCC	0.0609
AATGCCTG	-0.102
GGGGGACA	-0.187
CGGCATCA	0.387
CGGCATCC	0.224
ATCAAACA	-0.234
ATGATCGG	0.297
CTCCGAGA	0.187
AAAACCCT	-0.074
CGGCGCTA	0.447
